The structures appear in SMILES notation. “And” between values parts separate entries of the source, which are not always exact repeats. Identical values can stand only once. The source made the active and inactive calls. The calls were made as follows: active = hit-call score of the fitted dose curve at least 0.9, where 1 is the maximum; inactive = score below 0.9.

Experiment [1] has as its target Transcription factor E2F1 (Homo sapiens) (UniProt Q01094). As to the kind of experiment: ATG_E2F_CIS: Attagene CIS-FACTORIAL HepG2 Assay for human E2F Transcription Factor 1 (AID 2282935). The settings on record: HepG2 Attagene cis-reporter, E2F reporter RNA transcripts; actives raise or lower the signal. The essentials: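 HepG2 cells transiently transfected with multiplexed cis-element reporter units, dosed for 24 h. Reporter mRNA measured by RT-PCR, 6-FAM primer-extension labeling, HpaI digestion and capillary electrophoresis; bidirectional fit versus DMSO baseline.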

Experiment [2] can be described thus: ATG_E_Box_CIS: Attagene CIS-FACTORIAL HepG2 Assay for human Enhancer Box (E-box) (AID 2282936). As to conditions: HepG2 E-box cis-reporter transcription, actives raise or lower the signal. The method, boiled down:
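HepG2 cells transiently transfected with multiplexed cis-element reporter units sensing endogenous transcription factor activity; 24 h compound exposure. Reporter mRNA measured by RT-PCR, 6-FAM primer extension, HpaI digestion and capillary electrophoresis; bidirectional fit versus DMSO.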

Experiment [3] is described as follows: ATG_M_61_CIS: Attagene CIS-FACTORIAL HepG2 Assay for M61 Transcription Factor (Internal Marker) (AID 2282937). As to conditions: HepG2 Attagene CIS-FACTORIAL M61 internal marker reporter; actives raise or lower the signal. The essentials: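 Endogenous transcription factor activity in HepG2 is read through transiently transfected cis-element reporter units. After 24 h dosing, RNA undergoes reverse transcription, PCR and primer extension with 6-FAM before capillary electrophoresis; DMSO-referenced bidirectional fit.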

Experiment [4] can be described thus: ATG_EGR_CIS: Attagene CIS-FACTORIAL HepG2 Assay for human Early Growth Response 1 (EGR1) (AID 2282938). The settings on record: HepG2 Attagene CIS-FACTORIAL EGR reporter mRNA; actives raise or lower the signal. The method, boiled down: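 Activity is taken as induction or loss of reporter mRNA versus DMSO, fitted bidirectionally. Transcripts from cis-regulated reporter units in transiently transfected HepG2 were measured after 24 h by RT-PCR with capillary electrophoresis.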

Experiment [5] can be described thus: ATG_M_19_CIS: Attagene CIS-FACTORIAL HepG2 Assay for M19 Transcription Factor (Internal Marker) (AID 2282939). As to conditions: HepG2 Attagene CIS-FACTORIAL M19 internal marker reporter; actives raise or lower the signal. The method, boiled down:
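HepG2, MRTU transient transfection, 24 h dosing. Total RNA → RT-PCR → 6-FAM primer extension → HpaI digest → CE fluorescence. Bidirectional curve fit, DMSO negative control.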

Experiment [6] is described as follows: ATG_ERE_CIS: Attagene CIS-FACTORIAL HepG2 Assay for Estrogen Response Element (ERE) (AID 2282940). As to conditions: HepG2 ERE cis-reporter, Attagene RNA transcript; actives raise or lower the signal. The method, boiled down: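 After a 24 h chemical treatment, RNA from reporter-transfected HepG2 cells is reverse-transcribed, PCR-amplified and fluorescently labelled. Fragments separated by capillary electrophoresis give reporter signal; DMSO serves as negative control.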

Experiment [7] is described as follows: ATG_Ets_CIS: Attagene CIS-FACTORIAL HepG2 Assay for human Erythroblast Transformation Specific (ETS) (AID 2282941). As to conditions: HepG2 ETS cis-reporter transcription, actives raise or lower the signal. The essentials:
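HepG2 cells transiently transfected with cis-promoter reporter transcription units were dosed for 24 h; reporter mRNA was measured by RT-PCR, 6-FAM primer extension, HpaI digestion and capillary electrophoresis, with bidirectional fitting against DMSO baseline.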

Experiment [8] concerns the target Hepatocyte nuclear factor 3-beta (Homo sapiens) (UniProt Q9Y261). As to the kind of experiment: ATG_FoxA2_CIS: Attagene CIS-FACTORIAL HepG2 Assay for human Forkhead box A2 (FOXA2) (AID 2282942). The settings on record: HepG2 cis-reporter transcription factor activity, 24 h; actives raise or lower the signal. The essentials:
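Reporter transcript induction is measured by fluorescence after capillary electrophoresis of RT-PCR products from HepG2 cells exposed 24 h. Cis-regulated reporter units report endogenous factor activity; curves fitted both directions against DMSO.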

The nature of experiment [9]: ATG_FoxO_CIS: Attagene CIS-FACTORIAL HepG2 Assay for human Forkhead box O (FoxO) (AID 2282943). The settings on record: HepG2 Attagene cis-reporter, FoxO element, mRNA; actives raise or lower the signal. The method, boiled down: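 24 h chemical exposure, HepG2 with transient cis-MRTU transfection. RNA extraction, oligo(dT) RT, reporter-specific PCR, primer-extension labelling, HpaI digestion, CE fragment analysis; bidirectional fit, DMSO baseline.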

Experiment [10] is described as follows: ATG_GATA_CIS: Attagene CIS-FACTORIAL HepG2 Assay for human GATA Binding Protein (AID 2282944). The settings on record: HepG2 GATA cis-element reporter, Attagene multiplex mRNA; actives raise or lower the signal. The method, boiled down: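 Cells: HepG2, transiently transfected with cis-regulated reporter transcription units. Exposure: 24 h. Detection: RT-PCR plus capillary electrophoresis of FAM-labeled fragments. Analysis: bidirectional, DMSO as baseline.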

Chain of Transcription factor E2F1 (Homo sapiens) (Q01094 whole entry, looked up): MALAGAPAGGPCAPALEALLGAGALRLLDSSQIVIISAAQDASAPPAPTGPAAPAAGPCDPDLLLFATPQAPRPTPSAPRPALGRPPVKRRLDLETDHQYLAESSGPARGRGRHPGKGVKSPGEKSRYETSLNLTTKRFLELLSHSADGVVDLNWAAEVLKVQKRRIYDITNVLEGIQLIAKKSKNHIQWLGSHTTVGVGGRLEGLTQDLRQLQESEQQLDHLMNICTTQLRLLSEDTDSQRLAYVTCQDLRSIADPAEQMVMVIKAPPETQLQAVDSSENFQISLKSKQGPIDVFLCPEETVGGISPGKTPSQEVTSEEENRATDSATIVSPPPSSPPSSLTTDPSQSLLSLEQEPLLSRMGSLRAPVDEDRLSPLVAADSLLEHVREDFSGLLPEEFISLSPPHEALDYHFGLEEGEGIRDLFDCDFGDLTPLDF
Chain of Hepatocyte nuclear factor 3-beta (Homo sapiens) (Q9Y261 whole entry, looked up): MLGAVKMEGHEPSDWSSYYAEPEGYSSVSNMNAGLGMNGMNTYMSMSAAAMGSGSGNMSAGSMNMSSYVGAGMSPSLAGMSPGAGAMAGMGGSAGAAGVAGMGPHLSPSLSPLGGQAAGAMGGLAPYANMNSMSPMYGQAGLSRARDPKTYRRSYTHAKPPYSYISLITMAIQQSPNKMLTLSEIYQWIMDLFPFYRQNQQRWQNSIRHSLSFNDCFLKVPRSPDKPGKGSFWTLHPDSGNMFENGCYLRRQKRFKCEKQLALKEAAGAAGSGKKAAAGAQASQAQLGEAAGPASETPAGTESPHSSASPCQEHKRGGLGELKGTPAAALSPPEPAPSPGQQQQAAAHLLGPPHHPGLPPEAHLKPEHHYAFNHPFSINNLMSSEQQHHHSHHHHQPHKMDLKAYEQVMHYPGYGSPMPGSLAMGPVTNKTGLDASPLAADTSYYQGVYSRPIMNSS

Regarding `C=CC(=O)OCC(F)(F)C(F)(F)C(F)(F)C(F)(F)COC(=O)C=C`, the compound was called inactive in [1], in experiment [3], in [5], in [6], in experiment [7] and in experiment [8]. For the same compound, the compound was called inactive in experiment [9] and in [10]. For the same compound, the AC50 in [2] was 34.9 µM (active); in experiment [4], 63 µM (active).

As for `C(=C(c1ccccc1)c1ccccc1)c1ccccc1`, the compound was called inactive in [1], in experiment [2], in experiment [3], in experiment [4], in experiment [5] and in [7]. The compound was classed as inactive in [8], in experiment [9] and in experiment [10]. Further, in experiment [6], the AC50 is 0.0294 µM (active).

For the compound `Cc1cc(C)cc(O)c1`, the call in experiment [1], in [2], in experiment [3], in experiment [4], in experiment [5] and in [6] was inactive. Also, the call in [7], in experiment [8], in [9] and in experiment [10] was inactive.

On to `FC1CC(F)(F)C(F)(F)C1(F)F` (stereo not given), for which the outcome in experiment [1], in experiment [2], in [3], in experiment [4], in experiment [5] and in experiment [6] was inactive. The compound was classed as inactive in experiment [7], in experiment [8], in experiment [9] and in [10].

As for `OCCCC(F)(F)C(F)(F)C(F)(F)F`, the compound was classed as inactive in experiment [1], in experiment [2], in experiment [3], in [4], in experiment [5] and in experiment [6]. Further, the result in experiment [7], in [8], in experiment [9] and in experiment [10] was inactive.

Regarding `OCC(F)(F)C(F)(F)C(F)(F)C(F)(F)C(F)(F)C(F)F`, the call in experiment [1], in experiment [2], in experiment [3], in [4], in experiment [5] and in experiment [7] was inactive. Further, the compound was classed as inactive in [8], in experiment [9] and in experiment [10]. Besides, the AC50 in [6] is 6.1 µM (active).

On to `O=C(O)C(F)(F)C(F)(F)C(F)(F)C(F)(F)C(F)(F)C(F)(F)C(F)(F)C(F)(F)C(F)(F)C(F)F`, for which the compound was classed as inactive in experiment [1], in [2], in experiment [3], in [4], in [5] and in [7]. For the same compound, the compound was classed as inactive in experiment [8], in experiment [9] and in experiment [10]. Moreover, in [6], the half-maximal activity concentration (AC50) was 26.3 µM (active).

For the compound `C=CC(F)(F)C(F)(F)C(F)(F)C(F)(F)C(F)(F)C(F)(F)C(F)(F)C(F)(F)F`, the result in experiment [1], in experiment [2], in [3], in experiment [4], in experiment [5] and in experiment [6] was inactive. Also, the result in experiment [7], in [8], in experiment [9] and in experiment [10] was inactive.

On to `CC(C)c1ccccc1N`, for which the result in experiment [1], in [2], in [3], in experiment [4], in [5] and in [6] was inactive. Further, the compound was called inactive in experiment [7], in experiment [8] and in experiment [10]. Besides, in [9], the AC50 is 152 µM (active).

Consider `CCCCC(CC)COP(=O)(O)OCC(CC)CCCC` (stereo not given), for which the compound was called inactive in experiment [1], in experiment [2], in experiment [3], in experiment [4], in experiment [5] and in [6]. In addition, the compound was called inactive in [7], in experiment [8], in experiment [9] and in experiment [10].

Regarding `CS(C)(=O)=O`, the compound was classed as inactive in [1], in experiment [2], in experiment [3], in experiment [4], in experiment [5] and in [6]. Moreover, the result in experiment [7], in experiment [8], in experiment [9] and in [10] was inactive.

As for `O=C(O)C(F)(F)C(F)(F)C(F)(F)C(F)(F)C(F)(F)C(F)(F)C(F)(F)C(F)(F)Cl`, the call in [1], in experiment [2], in experiment [3], in experiment [5], in [7] and in [8] was inactive. In addition, the outcome in experiment [9] and in experiment [10] was inactive. The AC50 in experiment [4] is 50 µM (active) and 64.8 µM (active); in experiment [6], 15.4 µM (active) and 21.7 µM (active).

With `CC(C)(C)C(=O)CC(=O)C(F)(F)C(F)(F)C(F)(F)F`, the call in experiment [1], in experiment [2], in [3], in experiment [4], in experiment [5] and in experiment [6] was inactive. For the same compound, the compound was classed as inactive in experiment [7], in [8], in experiment [9] and in experiment [10].

As a reminder, the AC50 is the midpoint of the concentration-response curve, whichever way the signal moves.

The values are drawn from PubChem BioAssay (EPA / NIEHS).
